# DT40 TDP1 no CPT: qHTS for Inhibitors of human tyrosyl-DNA phosphodiesterase 1 (TDP1): qHTS in cells in absence of CPT; DT40 Tdp1-/- hTDP1 cells, no CPT, ATP luminescence, 48 h; Potency, µM (series often up to 46.2 µM), for inactives: top-dose activity change, negative = growth inhibition, hits mostly inhibitors; 420,000 tested, 15% active; note: potency is the fitted concentration of half-maximal effect; nearly all actives have a fitted effect of over 55% in size
#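 Camptothecin absent (DMSO only). Human TDP1-complemented DT40 knockout cells, 400 cells/well, 37 °C for minimum 48 hr; ATP measured via CellTiter-Glo, 30 min dark incubation, luminescence.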
# HT1080 IDH1KD tx: kills HT-1080 cells with IDH1 knockdown; HT-1080 IDH1 knockdown viability, ATP luminescence, 48 h; Potency, µM (top dose mostly 46.1 µM), for the others: top-dose activity, negative = toxicity, most hits filed as cytotoxic; 360,000 tested, 2% active; AID 686971;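 note: potency is the fitted concentration of half-maximal effect; 0% = DMSO wells and -100% = cell-free medium wells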
#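 IDH1KD HT-1080 cells, 750/well, RPMI + 5% FBS; compound pinned after 2 h settling; 48 h, 37 °C; CellTiter-Glo luminescence; % activity normalised to DMSO and no-cell wells; curves fitted, classed by r2 and efficacy.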
# HT1080-NT tox: kills 2HG-producing HT-1080-NT fibrosarcoma cells. HT-1080-NT fibrosarcoma viability, CellTiter-Glo ATP luminescence, 48 h. AID 686970. 360,000 tested, 1.6% active. Potency, µM (highest dose often 46.1 µM), inactives show at the highest dose activity, negative = less viability, actives largely listed as cytotoxic;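 note: NT is the 2HG producing partner of a matched IDH1 knockdown line; potency is the fitted concentration of half-maximal effect; 0% = DMSO-treated cells and -100% = media-only wells without cells; nearly all actives have a fitted effect of over 55% in size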
#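 HT-1080-NT; 750 cells/well; 5% FBS RPMI; 48 h compound, 37 degrees C; CellTiter-Glo luminescence; curve fitting and curve-class assignment.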
# IL1B secr inh: inflammasome signaling inhibition, IL-1 beta readout; activity change, % at 57.5 µM; THP-1 LPS/ATP IL-1B secretion, AlphaLISA, 16 h; hits give low values; 360,000 tested, 4.7% active; in the data active = activity change below about -50%; inconclusive = mostly about -30% to -49%
#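 Secreted IL-1B measured by AlphaLISA bead assay after 16 h compound exposure of THP-1 cells; compounds (final up to 57.5 uM) added 1 h before LPS (250 ng/mL) and ATP (1.25 mM) stimulation; lower signal means less secretion.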
# DT40 TDP1 CPT: growth inhibition of DT40 Tdp1-/-;hTDP1 cells with camptothecin (screen for TDP1 inhibitors); AID 686979; 420,000 tested, 12% active; chicken DT40 Tdp1-/-;hTDP1 cells + 20 nM CPT, ATP luminescence, 48 h; Potency, µM (top dose mostly 46.2 µM), inactives show at the top dose activity change, negative = growth inhibition, actives largely listed as inhibitors; note: potency is the fitted concentration of half-maximal effect; nearly all actives have a fitted effect of over 55% in size
#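 Chicken DT40 Tdp1-/- cells stably complemented with human TDP1 were seeded at 400 cells/well in medium containing 20 nM camptothecin, exposed to pin-transferred compounds, and grown at 37 °C for at least 48 hr. Viability was read as ATP luminescence.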
# An asterisk follows results filed as active; u = inconclusive; x = no result shown; [ ] = remark or other dose. Rows were chosen to be rich in hits. Some 19% of all compounds tested hit in one or more screens of this group. Unless noted, calls come from the whole dose curve; as a rule, active = well fitted curve in the direction sought with a large enough effect; inconclusive = small, poorly fitted or top-dose-only effect, or another doubt; inactive = no such curve, though single readings can be large; an effect the other way counts as inactive or inconclusive. Unless noted, % is set by controls: 0 for no effect and ±100 for the full control effect.
SMILES,DT40 TDP1 no CPT,HT1080 IDH1KD tx,HT1080-NT tox,IL1B secr inh,DT40 TDP1 CPT
CCOC(=O)CS(=O)(=O)c1nc(-c2ccc(F)cc2)cc(C(F)(F)F)n1,0.82µM*,13µM*,6.5µM*,-119*,0.52µM*
O=C(Nc1cccc(-c2cccc(F)c2)c1)C1CCN(Cc2ccco2)CC1,u,u,u,-18,u
CCc1nc2c(OCC(=O)C(C)(C)C)cccn2c1N(C)C(=O)C1CC1,-23%,18%,3%,2,-1%
O=C(NCc1ccccc1)C1=C[C@@H](C2CC2)C[C@@H](OCCCCO)O1,4%,6%,11%,2,1%
COc1ccc(/C=C\C(=O)Nc2ccccc2C(=O)O)cc1OC,13µM*,x,x,x,13µM*
O=C(Nc1nnc(C2CC2)o1)c1ccc(S(=O)(=O)N2CCc3ccccc3C2)cc1,u,-3%,-5%,24,-24%
Cc1ccc(C)c(N2CCN(C(=O)C(Cc3ccccc3)n3cccc3)CC2)c1 (configuration not stated),23µM*,-12%,u,8,23µM*
COc1ccc(-c2cc(C(=O)c3c(N)n(C)c(=O)n(C)c3=O)c3ccccc3n2)cc1OC,5%,-12%,-23%,-7,-16%
Cc1ccc(S(=O)(=O)CCSc2n[nH]c(=O)n2-c2ccc3c(c2)OCCO3)cc1,21µM*,-12%,-17%,u,u
Cc1ccccc1N1C(S)=C(C#N)C(=O)NC1c1cccs1 (configuration not stated),u,7%,8%,-6,u
COc1cc(/C=N/NC(=O)c2csc3c2CCCC3)cc(OC)c1O,5.2µM*,-2%,5%,-7,u
COC(=O)c1ccc(Oc2cc(C)nc(-n3nc(C)cc3C)n2)cc1,0.58µM*,1.1µM*,1.3µM*,48,0.73µM*
O=C(CCN1CCN(C(=O)c2ccccc2)CC1)c1ccc(Br)cc1,8.2µM*,-26%,u,-23,7.3µM*
COc1cc(C(=O)NNC(=S)NC(=O)/C=C/c2ccccc2)cc(OC)c1OC,u,u,u,49,16µM*
C=CCOC(=O)C1=C[C@H](c2ccc(C(F)(F)F)cc2)[C@@H](CCCO)[C@H](OCC)O1,u,2%,-2%,19,23µM*
COc1ccc(CCN2C(=O)CC(NC34CC5CC(CC(C5)C3)C4)C2=O)cc1OC (configuration not stated),18µM*,-19%,-15%,18,u
CCN(CC)C(=O)Cn1cc(SCC(=O)Nc2cccc(F)c2)c2ccccc21,-13%,x,x,x,-6%
CN1CCN(c2nc(-c3ccccc3)nc(-c3ccc(F)cc3)c2C#N)CC1,u,4%,-1%,-61*,u
COC(=O)C(NC(=O)CCc1nnc2ccc(N3CCCCC3)nn12)C(C)C (configuration not stated),12%,5%,18%,-6,-16%
CCCCOC(=O)/C(C#N)=C\c1ccc(-c2ccc(Cl)cc2)o1,u,x,x,x,-13%
COc1ccc2[nH]cc(CCNc3ncncc3-c3ccc4c(c3)OCO4)c2c1,18µM*,x,x,x,6.5µM*
CC(C)Cc1nc2oc3c(NCC(C)O)ncnc3c2c2c1CCCC2 (configuration not stated),15µM*,-4%,-2%,0,u
O=C(COC(=O)c1cc(S(=O)(=O)N2CCOCC2)ccc1F)c1ccc[nH]1,-4%,0%,1%,-62*,8%
COc1cc2nc(CN(C)Cc3nc4ccccc4c(=O)[nH]3)[nH]c(=O)c2cc1OC,13µM*,7.1µM*,18µM*,6,13µM*
CCN(CC)CCCNC(=O)c1c(C)oc2ncn(CC(C)C)c(=O)c12,-4%,x,x,x,8%
SMILES,DT40 TDP1 no CPT,HT1080 IDH1KD tx,HT1080-NT tox,IL1B secr inh,DT40 TDP1 CPT
CCn1c(COC(=O)CNC(=O)c2cc(OC)c(OC)c(OC)c2)nc2cc(S(=O)(=O)N(C)C)ccc21,-13%,11%,9%,3,-20%
O=C(COC(=O)c1ccc(Cl)nc1)Nc1cccnc1Cl,0%,11%,1%,-9,10%
Cc1ccc2c(=O)cc(C(=O)Nc3nnc(CC(C)C)s3)oc2c1C,2%,x,x,x,23%
Cc1ccc(-c2nnc(Nc3ccc(C(N)=O)cc3)c3ccccc23)cc1S(N)(=O)=O,0%,x,x,x,10%
COc1cc(OC)cc(-c2nnc(NC(=O)CCS(=O)(=O)c3ccc(F)cc3)o2)c1,u,-3%,-6%,-66*,u
CC(C)NC(=S)N/N=C/c1ccc2c(c1)OCCO2,-13%,-7%,0%,-10,-15%
CC(C)(C)C1=CC(=O)C(=O)C(C(C)(C)C)=C1,1.3µM*,u,u,-65*,0.65µM*
Nc1ccc(/C=C/c2ccnc3ccccc23)cc1[N+](=O)[O-],5µM*,x,x,x,10µM*
O=C(CSc1nncn1-c1ccccc1)Nc1ccc(N2CCOCC2)cc1,13µM*,14%,7%,-6,23µM*
O=C(c1ccoc1)N1CCC2(CC1)Oc1ccc(F)cc1C(=O)C21CC(c2cccnc2)=NO1 (configuration not stated),u,-4%,1%,-17,u
O=c1c2ccc(Cl)cc2nc(-c2cccc(C(F)(F)F)c2)n1O,3.7µM*,u,u,105,4.1µM*
COc1ccccc1[C@@H]1C(c2cccc(Cl)c2)=NN(c2ccc(Br)cc2)[C@H]1C(=O)N1CCOC1=O,u,1%,-2%,-8,u
CCc1ccccc1NC(=O)c1cc(S(=O)(=O)NC2CCCC2)ccc1F,21µM*,x,x,x,u
BrC(=C\c1ccccc1)/C=N/Nc1nc(N2CCOCC2)nc(N2CCOCC2)n1,13µM*,u,u,-129*,2.3µM*
CCOc1ccc(Nc2nc(-c3sc(N)nc3C)cs2)cc1,u,u,-28%,u,u
COc1ccc2[nH]c(=O)c(CNc3ccccc3OC)cc2c1,13µM*,-10%,-20%,-12,6.5µM*
COc1ccc(CN2CC(=O)N3[C@H]4c5ccccc5OC[C@@H]4[C@H](c4ccccc4)[C@]3(C)C2=O)cc1,16µM*,-13%,-3%,-15,u
COc1ccccc1CN(C)CC(=O)Nc1cccc(S(=O)(=O)N2CCCC2)c1,23µM*,0%,-1%,-16,u
CC(C)(C)N(Cc1ccccc1)C(=O)COC(=O)C1CC1,-21%,-7%,-4%,-13,-6%
CN(C)/C=C(\C#N)C(=O)Nc1ccc(F)cc1,-20%,1%,-3%,-1,-10%
CCCCCCCCCCOC(=O)NC1CCS(=O)(=O)C1 (configuration not stated),21µM*,-28%,-26%,-4,u

# Screening results as filed in PubChem BioAssay.
